Compound activity (PubChem)
FMDV inh = foot and mouth disease virus antiviral activity; AID 1159524; FMDV antiviral cell-based qHTS; actives 1.2% (n = 410,000); Potency, µM (top dose mostly 57.9 µM), actives largely listed as inhibitors; calls by dose curve; tested in HEK293T cells; note: read-out not given here; nearly all actives have a fitted effect of over 45% in size
MARV entry inh = Marburg virus entry inhibition; Marburg virus pseudotyped entry inhibition, cell reporter; Potency, µM (top dose mostly 37.8 µM), most hits filed as inhibitors; actives 1.8% (n = 300,000); AID 540276; calls by dose curve; tested in HEK293 cells
HCV inhibitor = HCV inhibition; AID 651820; Potency, µM (titrated, usually from 41.8 µM), most hits filed as inhibitors; Huh7.5.1 HCVcc-Cre infection, luciferase reporter, 44 h; actives 3.4% (n = 340,000); active = well fitted inhibition curve with a large enough effect; inconclusive = small, poorly fitted or top-dose-only effect, or another doubt; inactive = no such curve, though single readings can be large or run the other way
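Reporter virus HCVcc-Cre (~0.5 moi) infects cells exposed to compound; seeding density 1,000 cells/well with 4 h settling beforehand. Luminescence, 15 sec read, taken 44 h post-infection following a 15 min RT substrate incubation.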
Lassa entry inh = Lassa virus entry inhibition | AID 540256 | actives 1.2% (n = 300,000) | Potency, µM (series often up to 37.9 µM), most hits filed as inhibitors | Lassa virus pseudotype entry inhibition, cell reporter; calls by dose curve; tested in HEK293 cells; note: nearly all actives have a fitted effect of over 50% in size
HCMV inh = human cytomegalovirus inhibition; HFF cells, HCMV-luciferase reporter, 72 h; hits give low values; actives 4.5% (n = 410,000); activity change, negative = inhibition, % at 57.5 µM; in the data active = activity change below about -60%; inconclusive = no clear call, values can overlap the other calls; inactive = above about -39%
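Cell-based, HFFs, 1000 cells/well, 16 h 37C; cpds in DMSO + HCMV-luc, MOI 1 PFU/cell; 72 h 37C; OneGlo luminescence after 5 min RT; norm. to buffer vs Salinomycin 10uM.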
SARS PLP yeast = blocks SARS-CoV papain-like protease in a yeast assay; S. cerevisiae expressing SARS-CoV PLpro, growth rescue; Potency, µM (series often up to 32.9 µM), actives largely listed as activators; actives 0.19% (n = 330,000); calls by dose curve; note: nearly all actives have a fitted effect of over 55% in size
Of the large screens only hits and unclear results are named; the others gave an inactive call; ! = a repeat was not active. Compounds with a hit are over-represented: about 8% of the library has one in this group of screens.

COc1cccc(C2c3cc4c(cc3OC(NNC(N)=O)C2C)OCO4)c1O (stereo unspecified)	MARV entry inh inconclusive, Lassa entry inh inconclusive, HCMV inh -73 (no result: SARS PLP yeast)
COc1cc2c(cc1OC)C(COc1cc(C)cc(C)c1)N(C(=O)COc1ccccc1)CC2 (stereo unspecified)	FMDV inh inconclusive, Lassa entry inh inconclusive (no result: MARV entry inh, HCV inhibitor, SARS PLP yeast)
COc1ccc(CN(C(=O)c2snc(C(N)=O)c2N)C(C(=O)NC2CCCC2)c2ccc(OC)cc2)cc1 (stereo unspecified)	HCV inhibitor inconclusive, Lassa entry inh inconclusive
C#CCn1c(=NC(=O)c2cccs2)sc2cccc(OCC)c21	HCV inhibitor inconclusive, HCMV inh -67 (no result: MARV entry inh, Lassa entry inh)
CCOc1ccc2oc(-c3ccccc3)c(C(=O)N(C)C)c2c1	MARV entry inh inconclusive, HCV inhibitor inconclusive, HCMV inh -62 (no result: FMDV inh)
O=C(OCCc1cc2ccccc2c(=O)o1)c1ccccc1C(F)(F)F	HCV inhibitor 22µM (no result: MARV entry inh, Lassa entry inh)
Cc1cccc(CNC(=O)c2ccc(Cn3c(=O)c4cccn4c4cccnc43)cc2)c1	HCMV inh inconclusive (no result: MARV entry inh, HCV inhibitor, SARS PLP yeast)
COC(=O)c1ccc(NC(=O)c2nc(S(=O)(=O)Cc3cccc(C)c3)ncc2Cl)cc1	FMDV inh 28µM, MARV entry inh inconclusive, HCV inhibitor inconclusive, Lassa entry inh inconclusive, HCMV inh -101
O=C(COC(=O)CCC(=O)c1cccs1)Nc1ccccc1C(F)(F)F	none (no result: MARV entry inh, Lassa entry inh)
C=CCS/C(N)=N\N=C\c1c(O)ccc2ccccc12	HCV inhibitor 22µM (no result: MARV entry inh, Lassa entry inh)
CC(O)(COc1ccccc1)c1ccc2c(c1)CN(Cc1cccc3cccnc13)CCO2 (stereo unspecified)	none (no result: MARV entry inh, HCV inhibitor, Lassa entry inh, HCMV inh, SARS PLP yeast)
Cc1csc2nc(CCNS(=O)(=O)c3ccc(F)cc3)cn12	HCMV inh inconclusive (no result: MARV entry inh, HCV inhibitor, SARS PLP yeast)
CCOc1ccc(NC(=O)c2c(NCc3sccc3C)sc3c2CCCCC3)cc1	none (no result: MARV entry inh, HCV inhibitor, SARS PLP yeast)
O=C(/C=C/c1ccccc1)NC(=S)Nc1ccc(CN2CCOCC2)cc1	FMDV inh inconclusive, MARV entry inh inconclusive, HCMV inh -76
COc1ccc(-n2cc(-c3ccccc3)[nH]c2=S)c(OC)c1	FMDV inh inconclusive, HCV inhibitor inconclusive, HCMV inh -65 (no result: MARV entry inh, Lassa entry inh)
O=C(Nc1ccccc1)OCCOc1ccccc1Br	none (no result: MARV entry inh, Lassa entry inh)
COC(=O)C1=C(C)N(Cc2ccccc2)C(=NCCc2ccc(O)cc2)NC1c1ccc(Br)cc1 (stereo unspecified)	none (no result: FMDV inh, HCV inhibitor, Lassa entry inh, HCMV inh, SARS PLP yeast)
CN(C)CCC(c1ccc(Br)cc1)c1ccccn1 (stereo unspecified)	MARV entry inh 11µM!, HCV inhibitor inconclusive, Lassa entry inh inconclusive, HCMV inh inconclusive
Cc1cccc(C(CC(=O)N2CCCCC2)c2ccccc2)c1O (stereo unspecified)	none
CCCSc1ncc(Cl)c(C(=O)Nc2ccc(S(=O)(=O)N3CC(C)OC(C)C3)cc2)n1 (stereo unspecified)	MARV entry inh inconclusive, HCV inhibitor 10µM, HCMV inh -68
CCC(CC)C(=O)Nc1ccc([N+](=O)[O-])cn1	HCMV inh -83.9
O=C(/C(=C/c1ccccc1)n1cncn1)c1ccc(Cl)cc1Cl	none
COc1ccc(-c2nc3cnc(N4CCOCC4)nc3n(C3CC3)c2=O)cc1	none (no result: MARV entry inh, HCV inhibitor, Lassa entry inh, HCMV inh, SARS PLP yeast)
N#CC[n+]1cc(-c2ccc(Cl)cc2)n2c1CCC2	none
COCc1c(C(=O)NC2CCCC2)cnn1-c1nccc(-c2ccco2)n1	none (no result: MARV entry inh, HCV inhibitor, Lassa entry inh, HCMV inh, SARS PLP yeast)
OC(COc1ccc(OCC(O)CN2CCCCCC2)cc1)CN1CCCCCC1 (stereo unspecified)	MARV entry inh 11.2µM, HCV inhibitor 7.08µM, Lassa entry inh inconclusive (no result: HCMV inh)
CC(Sc1nc(-c2ccc(F)cc2)cs1)C(=O)N1c2ccccc2CC1C (stereo unspecified)	FMDV inh inconclusive, MARV entry inh inconclusive, HCV inhibitor 22µM, Lassa entry inh inconclusive
CCC(C)c1ccc(OCc2ccc(C(=O)O)o2)cc1 (stereo unspecified)	FMDV inh 11µM, MARV entry inh inconclusive, Lassa entry inh inconclusive
COCc1ccc(C(=O)N2CCOc3c(cc(-c4cc(C)c5cccc(OC)c5n4)cc3OC)C2)o1	none (no result: MARV entry inh, HCV inhibitor, Lassa entry inh, HCMV inh, SARS PLP yeast)
CC1CCN(S(=O)(=O)c2cc(C(=O)N3CCN(c4ncccn4)CC3)ccc2Br)CC1	FMDV inh 20µM, MARV entry inh inconclusive, HCV inhibitor inconclusive, Lassa entry inh inconclusive, HCMV inh -64
COc1ccc2c(c1)CC/C(=C\c1ccc(OC)c(Cn3nc(C)cc3C)c1)C2=O	FMDV inh inconclusive, MARV entry inh inconclusive, HCV inhibitor 4µM, Lassa entry inh inconclusive
COc1ccc(CNC(=O)CCn2c(=O)c3cccn3c3ccc(F)cc32)cc1OC	Lassa entry inh inconclusive (no result: MARV entry inh, HCV inhibitor, SARS PLP yeast)
Cc1ccn2c(=O)cc(CSc3nnc(NC(=O)c4ccccc4Cl)s3)nc2c1	none (no result: MARV entry inh, HCV inhibitor, SARS PLP yeast)
Cc1ccc2nc(-c3cccc(-c4cccc(Cl)c4)c3)c(NCc3ccccc3)n2c1	FMDV inh 35.5µM (no result: MARV entry inh, Lassa entry inh)
Cc1ccc(S(=O)(=O)N2CCN(C(=O)C3CCN(C(=O)c4ccccc4C)CC3)CC2)cc1C	FMDV inh inconclusive, MARV entry inh inconclusive, HCV inhibitor inconclusive, HCMV inh inconclusive
NS(=O)(=O)c1ccc(N2N=C(c3ccc(Br)cc3)CC2c2ccc(F)cc2)cc1 (stereo unspecified)	FMDV inh 22µM, MARV entry inh 10µM, HCV inhibitor inconclusive, Lassa entry inh 7.9µM
Oc1ccccc1/C=N/Nc1nc2ccccc2o1	MARV entry inh inconclusive, HCV inhibitor inconclusive, Lassa entry inh inconclusive, HCMV inh active
COc1ccccc1C(=O)Nc1nc2ccccc2[nH]1	FMDV inh 1µM, MARV entry inh inconclusive, Lassa entry inh inconclusive, HCMV inh -76
Cc1ccc(S(=O)(=O)N(CC(O)Cn2c3ccccc3c3ccccc32)c2cccc(C(N)=O)c2)cc1 (stereo unspecified)	FMDV inh inconclusive, MARV entry inh inconclusive, Lassa entry inh inconclusive, HCMV inh -80 (no result: HCV inhibitor, SARS PLP yeast)
COc1ccccc1C(O)c1ncc(-c2ccccc2C)[nH]1 (stereo unspecified)	none (no result: MARV entry inh, HCV inhibitor, Lassa entry inh, SARS PLP yeast)
COc1ccc(NC(=O)NC[C@@H]2CC[C@@H](Cc3ccc(-c4ccccc4)cc3)O2)cc1	HCV inhibitor 4.47µM (no result: MARV entry inh, Lassa entry inh)
O=C(c1ccc(Br)s1)N1CCN(c2ccccn2)CC1	none (no result: SARS PLP yeast)
Cc1cc(NCCN2CCOCC2)c2ccc3ccccc3c2n1	HCMV inh -69 (no result: MARV entry inh, Lassa entry inh)
COc1ccc(CCNC(=O)c2cc(S(=O)(=O)N3CCCC(C)C3)cn2C)cc1OC (stereo unspecified)	FMDV inh inconclusive (no result: MARV entry inh, HCV inhibitor, SARS PLP yeast)
CC(C)NS(=O)(=O)c1ccc(OCC(=O)Nc2ccc(F)cc2)cc1	none
Cc1ccc(C)c(N2CCN(S(=O)(=O)c3ccc4c(c3)CC(C)N4C(=O)C3CC3)CC2)c1 (stereo unspecified)	MARV entry inh inconclusive, HCV inhibitor inconclusive, Lassa entry inh inconclusive, HCMV inh inconclusive
CCN(CC)CCNC(=O)c1c(O)c2ccccc2n(Cc2ccccc2)c1=O	MARV entry inh inconclusive, HCV inhibitor inconclusive
Cc1ccc(-c2cn3nc(N4CCCC(C(=O)NCc5ccc(F)cc5)C4)sc3n2)cc1 (stereo unspecified)	Lassa entry inh inconclusive (no result: MARV entry inh, HCV inhibitor, SARS PLP yeast)
O=C1N[C@@H](Cc2ccccc2)C(=O)N2[C@H]3Nc4ccccc4[C@@]3([C@]34C[C@H]5C(=O)N[C@@H](Cc6ccccc6)C(=O)N5[C@H]3Nc3ccccc34)C[C@@H]12	FMDV inh inconclusive (no result: MARV entry inh, Lassa entry inh, HCMV inh, SARS PLP yeast)
COC(=O)c1ccccc1NS(=O)(=O)c1cc2c3c(c1)CC(=O)N3CCC2	none (no result: MARV entry inh, HCV inhibitor, SARS PLP yeast)
Cc1ccc(C(=O)Nc2nc3ccccc3c(=O)s2)cc1	HCV inhibitor 8.9µM (no result: FMDV inh)
COc1nc(C)ccc1-c1noc(-c2cccs2)n1	MARV entry inh 11.2µM, HCV inhibitor inconclusive
COCCn1c(SCC(=O)c2ccccc2)nc2c(c1=O)SC(C)C2 (stereo unspecified)	none (no result: FMDV inh)
CN1CCCC(CNC(=O)c2cnn(-c3ncc4c(n3)-c3ccccc3CC4)c2C2CC2)C1 (stereo unspecified)	none (no result: MARV entry inh, HCV inhibitor, Lassa entry inh, HCMV inh, SARS PLP yeast)
O=C(O)C(Cc1ccccc1N(CCO)CCO)N1C(=O)c2ccccc2C1=O (stereo unspecified)	none (no result: SARS PLP yeast)
Cc1nc(C(=O)N2CCc3c([nH]c4ccccc34)C2c2cc(F)ccc2F)cs1 (stereo unspecified)	MARV entry inh inconclusive, Lassa entry inh inconclusive
